Source: PubChem BioAssay (National Center for Advancing Translational Sciences (NCATS))
An excerpt weighted towards active compounds, which were near 15% of everything screened.
Gal4-VP16 FLuc = inhibits Gal4-VP16 luciferase reporter, ROR gamma counter-screen. Drosophila S2 Gal4-VP16 UAS-luciferase, luminescence, 20 h. Potency, µM (doses to about 53.6 µM), inactives show top-dose activity, negative = inhibition, usual class: inhibitors. 3.5% of 310,000 active. AID 2546;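 also: Gal4-VP16 expression switched on by copper sulfate through the metallothionein promoter; nearly all actives have a fitted effect of over 50% in size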
ELG1 repair inh = blocks ELG1-dependent DNA repair in HEK293T cells; Potency, µM (highest dose often 46.1 µM), for inactives: top-dose activity change, negative = inhibition, actives largely listed as inhibitors; AID 504467; HEK293T ELG1-luciferase reporter, luminescence, 16 h; DNA damage induced by 5-fluorouridine; 2.3% of 330,000 active; also: nearly all actives have a fitted effect of over 55% in size
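5-Fluorouridine DNA damage + compound/DMSO, 2,000 cells/well, 16 h, 37 °C/5% CO2. ONE-Glo, 30 min RT, luminescence. Readout = decrease in reporter signal.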
RORgamma inh = blocks mouse ROR gamma transcriptional activity. P51450. Drosophila S2 Gal4-RORgamma UAS-luciferase reporter, 20 h. Potency, µM (top dose mostly 53.6 µM), for inactives: at the top dose activity change, negative = inhibition, most hits filed as inhibitors. 5.4% of 310,000 active. AID 2551; also: nearly all actives have a fitted effect of over 60% in size
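ROR gamma transcriptional activity was tracked as Gal4-UAS luciferase output in stably transfected Drosophila Schneider cells, with compound added 1 hr before 700 uM copper sulfate induction and a 20 hr ambient-temperature incubation.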
ALOX12 inh = inhibitors of human 12S-lipoxygenase ALOX12 | purified 12hLO, xylenol orange hydroperoxide absorbance | Potency, µM (doses to about 108 µM), inactives show at the top dose activity change, negative = inhibition, actives largely listed as inhibitors | 1.1% of 580,000 active
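Purified human 12hLO (150 nM final) in 25 mM Hepes, 0.01% Triton X-100, pH 7.0 was preincubated 15 min at room temperature with compound. Then 40 uM arachidonic acid was added, 30 min. Hydroperoxide was read by Fe-XO absorbance ratio 573/405 nm.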
DT40 TDP1 CPT = growth inhibition of DT40 Tdp1-/-;hTDP1 cells with camptothecin (screen for TDP1 inhibitors); Potency, µM (series often up to 46.2 µM), without a hit: at the top dose activity change, negative = growth inhibition, hits mostly inhibitors; chicken DT40 Tdp1-/-;hTDP1 cells + 20 nM CPT, ATP luminescence, 48 h; 12% of 420,000 active; also: nearly all actives have a fitted effect of over 55% in size
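Chicken DT40 Tdp1-/- cells stably complemented with human TDP1 were seeded at 400 cells/well in medium containing 20 nM camptothecin, exposed to pin-transferred compounds, and grown at 37 °C for at least 48 hr. Viability was read as ATP luminescence.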
TDP1 cell noCPT = qHTS for Inhibitors of human tyrosyl-DNA phosphodiesterase 1 (TDP1): qHTS in cells in absence of CPT; 15% of 420,000 active; DT40 Tdp1-/- hTDP1 cells, no CPT, ATP luminescence, 48 h; Potency, µM (highest dose often 46.2 µM), inactives show at the top dose activity change, negative = growth inhibition, hits mostly inhibitors; also: nearly all actives have a fitted effect of over 55% in size
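Readout: luminescence from CellTiter-Glo after 30 min in the dark at RT. Cells: DT40 Tdp1-/- with stable hTDP1, 400/well. Exposure: compounds alone, ≥48 hr, 37 °C.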
Active calls of the source: *; ? = inconclusive; nt = no result shown; [ ] = dose if it differs, or a comment. Calls follow the shape of the dose curve; as a rule, active = well fitted curve in the direction sought with a large enough effect; inconclusive = small, poorly fitted or top-dose-only effect, or another doubt; inactive = no such curve, though single readings can be large; an effect the other way counts as inactive or inconclusive. % is scaled to controls: 0 for no effect and ±100 for the full control effect; potency is read from the fitted curve at half-maximal effect.

SMILES	Gal4-VP16 FLuc	ELG1 repair inh	RORgamma inh	ALOX12 inh	DT40 TDP1 CPT	TDP1 cell noCPT
CS(=O)(=O)Nc1ccccc1NC(=O)CCCc1ccccc1	nt	nt	nt	-10%	nt	nt
O=C(O)c1ccc(Nc2ncc3c(n2)-c2ccc(Cl)cc2C(c2c(F)cccc2F)=NC3)cc1	nt	nt	nt	15µM*	nt	nt
COc1ccc(CC(N)c2csc(NC(=O)Nc3ccccc3C(C)C)n2)cc1 (centres undefined)	nt	nt	nt	-29%	8.2µM*	16µM*
NNC(=S)Nc1ccc(Br)cc1	nt	nt	nt	7.1µM*	nt	nt
Cn1c(-n2cccc2)c(-c2c(-c3ccc(Cl)cc3)[nH]c3c2c(=O)[nH]c(=O)n3C)c(=O)[nH]c1=O	nt	nt	nt	-25%	nt	nt
NS(=O)(=O)c1ccc(NC(=O)COC(=O)c2cn(-c3ccccc3)nc2-c2ccc(F)cc2)cc1	?	1%	-28%	9%	?	?
Cc1ccc2oc(C(=O)NCC(c3cccs3)N3CCOCC3)c(C)c2c1 (centres undefined)	nt	nt	nt	-5%	nt	nt
O=C(Nc1ccc(Nc2ccccc2)cc1)c1ccc(Cl)cc1	nt	nt	nt	?	18µM*	13µM*
CC(C)Oc1ccc(C(=O)N2C[C@@H]3CCN(C)C[C@]3(C(=O)O)C2)cc1	nt	nt	nt	7%	nt	nt
Cc1ccccc1-c1nc(C(=O)NCC2CCCO2)cc2c1[nH]c1ccccc12 (centres undefined)	-3%	?	?	-8%	12µM*	18µM*
O=C(NCc1ccc(F)cc1)c1cc(Sc2ccc(F)cc2F)nc2ccccc12	nt	nt	nt	-23%	16µM*	?
c1ccc(NC2=NCCCCS2)cc1	-4%	?	-26%	0%	-26%	-4%
CCc1ccc(S(=O)(=O)NCc2cccn2Cc2cccc(C)c2)cc1	nt	nt	nt	-36%	?	?
Cc1cc(NC(=O)c2c(F)cccc2Cl)n(-c2nc3ccccc3[nH]2)n1	7.1µM*	21µM*	4.5µM*	0%	?	23µM*
COC(CNC(=O)c1ccc2c(c1)ncn2-c1ccc(C)cc1C)OC	-1%	1%	14%	?	26%	-9%
O=C(N[C@H]1[C@H](O)[C@H](O)C[C@@H]1c1cccnc1)c1ccccn1	nt	nt	nt	7%[176 µM]	nt	nt
Cc1cc(C)cc(Nc2cc(-c3ccccc3)nc(C)n2)c1	nt	nt	nt	9%	9.2µM*	8.2µM*
C/C(=N\NC(=O)c1ccccc1-n1cccc1)c1ccccn1	nt	nt	nt	2%	2.1µM*	1.8µM*
Cc1ccc(N(C(=O)c2cccs2)C2C=CS(=O)(=O)C2)cc1C (centres undefined)	nt	nt	nt	-1%	nt	nt
Cc1ccc(-c2nnc(NC3CCCC3)s2)cc1	?	?	11µM*	2%	-9%	?
COc1ccc(CCNC(=O)Nc2nc(C(N)CCc3ccccc3)cs2)cc1OC (centres undefined)	nt	nt	nt	4%	?	?
CCOc1ccc(N(Cc2nc3nc(C)cc(C)n3n2)S(=O)(=O)c2ccc(C)cc2)cc1	nt	nt	nt	-24%	nt	nt
COC(=O)/C(=C\c1ccc([N+](=O)[O-])cc1)NC(C)=O	nt	nt	nt	-2%	nt	nt
CCOc1ccc(NC(=S)NC(C)c2cccs2)cc1 (centres undefined)	5µM*	-21%	3.2µM*	-27%	-27%	?
